In ChEMBL document CHEMBL3988442, “University of Dundee, Small-Polar-MMV Screening Library” (2021):
Among all 48,000 compounds or so, about 13,000 (27%) showed an effect of 50% or more. Some of the results follow.

system: Wolbachia pipientis; assay: Anti-Wolbachia Cell-Based Screen; format: functional; design: scale not given: in the data most compounds retested in dose-response had high values; settings: 5 µM

Structure (SMILES) | Percent Effect [%]
CS(=O)(=O)N1Cc2nccn2CC(Cn2ncccc2=O)C1 (stereo not drawn) | 1.411
CCCc1cc(C(=O)N2CCC3(CCCN(CCOC)C3=O)C2)cs1 (stereo not drawn) | 13.33
Cc1cc(C(=O)N2CCN[C@H](C)C2)c2ccc(F)cc2n1 | 95.19
CN1C(=O)[C@H]2CC[C@@H]1CN(c1ncnc3ccsc13)C2 | 78.97
CCn1ncc(S(=O)(=O)N[C@@H]2CC[C@@H](n3ccnc3)[C@@H]2O)c1C | 136.9
CC(C)CC(=O)N1CC[C@@H]2CN(Cc3cccnc3)S(=O)(=O)[C@@H]2CC1 | 111.2
O=C(NC1CC1)N1CCc2ccc(=O)n(CCN3CCCC3)c2CC1.O=C(O)C(F)(F)F | -8.445
N#Cc1cnc(NC2CCN(C(=O)C3CCCCC3)CC2)c(Cl)c1 | 1.1
CCCc1ccc(CN2CCN(C(=O)C(C)C)[C@@H]3CS(=O)(=O)C[C@@H]32)o1 | 2.422
Cc1ccc(CNCc2nnc3n2CCCC3C(F)(F)F)o1 (stereo not drawn) | 18.11
Cc1nccn1C1CCCN(C(=O)c2ccc(N(C)C)nn2)C1 (stereo not drawn) | 121.5
Cc1noc(C)c1CN1CC[C@H]2OCC[C@@H](C(=O)N3CCCO3)[C@H]2C1 | -12.4
c1cc(CCNc2ncc(-c3cnccn3)c(C3CC3)n2)ccn1 | 137.3
O=C(Cc1c[nH]c(=O)[nH]c1=O)N1CCC2(CCC(=O)N(C3CC3)C2)CC1 | 10.83
C[C@@H]1CN(Cc2ccc(C(F)(F)F)cc2F)CC[C@]1(C)O | -2.035
CC(OCC1CC1)C(=O)NCc1cccc(CN2CCCC2=O)c1 (stereo not drawn) | 3.012
CCn1cc(CN2CCCN(C(=O)c3cc(C)no3)CC2)cn1 | 149.7
CC(=O)N1CC(=O)N(c2ccccc2)CC12CCN(Cc1cccs1)C2.O=C(O)C(F)(F)F (stereo not drawn) | 4.365
Cc1cccc(CC(=O)N2CCCCC2CN)c1.Cl (stereo not drawn) | -0.4794
CCn1cnnc1CNC(=O)N1CCN(c2cccs2)CC1 | 0.168
CN1CCN(C(=O)C2CC=CC2)c2ccccc21 | -33.89
CC(=O)NC[C@]1(O)CCN(C(=O)c2ccc(C)c(F)c2)C[C@H]1O | 111.8
Cn1cc(C2CCCN2C(=O)CS(=O)(=O)C2CCCC2)cn1 (stereo not drawn) | 4.822
CC(CNS(N)(=O)=O)Oc1cccc(Cl)c1 (stereo not drawn) | -1.116
Cl.N[C@@H](Cc1ccccc1)c1nnc(S(=O)(=O)Cc2ccc(Cl)cc2)o1 | 72.38

Structure (SMILES) | Percent Effect [%]
CCOC(=O)CNC(=O)N1CCCC(CNC(=O)c2ccco2)C1 (stereo not drawn) | -9.65
CN(C)C(Cn1ccnc1-c1nccn1C)c1ccccc1Cl (stereo not drawn) | -33.34
O=C(NCCc1cccnc1)C1CCCN(Cc2ccco2)C1 (stereo not drawn) | -20.69
CCC(CC)NC(=O)CN1CCSCC1 | 2.417
CCOCCCNC(=O)NCc1c(C)nn(C)c1C | 102.2
COCC(=O)N1CC[C@@H]2CN(Cc3cccc(Cl)c3)S(=O)(=O)[C@@H]2CC1 | -12.94
O=C(CNC1(CCO)CCOCC1)Nc1ccc(F)cc1F | 0.1585
Cc1nc(-c2ccccc2)n(CC(=O)NCC(C)C)n1 | -0.5584
OC(COc1ccc2c(c1)OCO2)CN1CC(n2cccn2)C1 (stereo not drawn) | -5.514
CN(C(=O)CNc1ccc(C#N)cc1)C1CCCCC1 | -20.31
CCN(CC)C(=O)[C@@H]1C[C@@H](NC(=O)c2ccn(C(C)(C)C)c2)CN1C | -2.553
CN(Cc1nc(COc2ccccc2)no1)CC1Cc2ccccc2O1 (stereo not drawn) | -1.217
Cc1ccc(N2CCC(c3nccn3Cc3cscn3)CC2)nn1 | -11.8
COCCNC(=O)NCc1ccc(OC(C)C)c(F)c1 | 2.22
CNC(=O)[C@@H](c1ccccc1OC)N1CCC[C@H]1C(=O)N1CCC1.Cl | -2.79
COc1c(CNCCNC(=O)c2ccco2)c(C)nn1C | 8.194
Cc1cc(OCC(=O)N2CCCC(c3ccn[nH]3)C2)no1 (stereo not drawn) | 1.786
CC(C)C(C)NC(=O)Nc1cccn(C)c1=O (stereo not drawn) | 14.72
CC(C)(CC(=O)N(CC(N)=O)C1CCCC1)c1ccccc1 | -10.15
CCN(Cc1nnsc1Cl)C(C)c1ccc(C#N)cc1 (stereo not drawn) | 1.58
Cc1nnc2n1CCN(CC(O)CN1CCC(C)CC1)C2 (stereo not drawn) | -0.2217
Nc1nc2c(c(N3CCOCC3)n1)CCN(C(=O)c1ccc[nH]1)CC2 | 39.51
COCCNC(=O)c1cc(OC)ccc1Br | 8.343
COCCN(CCOC)c1ncccc1Cl | 3.894
O=C1CSc2ccccc2N1Cc1noc(C2CCCO2)n1 (stereo not drawn) | 108.8

Structure (SMILES) | Percent Effect [%]
COc1c(CNCc2cccnc2N2CCOCC2)c(C)nn1C | 98.1
CN(C(=O)c1ccc(C#N)cc1)C1CCN(c2ccccn2)CC1 | 4.986
COCCN(Cc1cnn(C)c1)C(=O)C1COc2c(cccc2OC)C1 (stereo not drawn) | -6.746
Cc1cc(NC(=O)NCCc2ccsc2)n(C)n1 | 2.6
O=C1CCC(=O)N1CCN1CCOC(c2ccsc2)C1 (stereo not drawn) | -5.454
CC(C)N1CC[C@H](c2nc3ccc(C(F)(F)F)cc3[nH]2)C1 | -4.029
NC(=O)CCN(C(=O)CSc1ccc(F)cc1)c1ccc(F)cc1 | -8.487
Cn1c(CN2CCOCC2)cc(=O)c(O)c1CN1CCOCC1 | 102.7
C[C@H]1CN(C(=O)c2cccnc2)C[C@@]12CCN(CCN1CCCC1)C2=O | 107.9
Cc1noc(C2CN(S(C)(=O)=O)Cc3ccnn3C2)n1 (stereo not drawn) | -9.743
CC1CN(S(=O)(=O)c2ccc(F)cc2F)c2cccnc2O1 (stereo not drawn) | -5.201
Cc1cnc(CN(C)C2CCN(Cc3nnc(C4CC4)o3)C2)o1 (stereo not drawn) | 131.1
Nc1nccc(NCc2cc3n(n2)CCCN(C(=O)C2CCC2)C3)n1 | -4.748
COCCc1noc(CN(C)C2CCCN(c3ccc(C)nn3)C2)n1 (stereo not drawn) | -2.157
CCN(Cc1noc(CC(C)C)n1)Cc1ccccc1OCC(=O)O | 3.118
Cn1cc(C(C)(O)CNc2ccc(C(F)(F)F)cn2)cn1 (stereo not drawn) | -6.245
CCC[C@@H]1CN(C(=O)c2conc2-c2ccccc2)C[C@H]1N(C)C | -6.905
CC(=O)N1CCN(c2ccc(Cl)nn2)C(=O)C1 | 106.1
COc1cccc(N2CC3(CCN(c4cnccn4)C3)CC2=O)c1 (stereo not drawn) | -7.581
CN(CC(O)C1CC1)C(=O)c1ccc(-c2nc(C3CC3)n[nH]2)cc1 (stereo not drawn) | -1.161
CN(C)CCOCc1cncc2c1CCN(C1CCOCC1)C2.O=C(O)C(F)(F)F.O=C(O)C(F)(F)F.O=C(O)C(F)(F)F | 96.48
CNC(=O)NCC(CO)Cc1ccccc1OC(F)(F)F (stereo not drawn) | 119.9
CCc1nc(C(=O)N2CCN(Cc3ccc(Cl)cc3)CC2)c[nH]1 | 7.187
CN(Cc1cc(Cl)ccc1Cl)Cc1ncnn1C | 20.54
COC(=O)C(C)(C)NC(=O)c1cc(COc2ccccc2OC)[nH]n1 | -6.385

Structure (SMILES) | Percent Effect [%]
O=C(NC1CC1)[C@H]1C[C@H]2OCC[C@H]2N(Cc2ccco2)C1 | -4.068
CCOc1cncc(N2CCCC2c2nnc3n2CCCCC3)n1 (stereo not drawn) | 129.6
CNC(=O)c1cccc(Nc2cnn(C)c2)c1 | -6.81
CCC(C#N)NC(=O)c1ccc(Oc2cccnc2)cc1 (stereo not drawn) | -3.415
O=C(c1ccccc1)N1Cc2nccn2CC(Cn2ncccc2=O)C1 (stereo not drawn) | 106.9
CNS(=O)(=O)c1ccc(CNC(=O)c2c(C)oc(C)c2C)cc1 | 84.51
Cc1nc(NC(=O)c2c(-n3cnnn3)sc3c2CCC3)sc1C | 89.24
O=C(NC1CC1)c1cc(C2CC2)nc2onc(C3CCNCC3)c12 | 97.57
Cc1ccc(C)c(OCCN2CCC(N3CCNC3=O)CC2)c1 | -4.141
Cc1ccc(CN2CC[C@@H](O)[C@@H]2Cc2ccccc2)o1.O=C(O)C(F)(F)F | 1.325
Cn1ccnc1CN1CCCN(C(=O)c2ccc(O)nc2)CC1 | 99.8
COc1cccc(OCCNC(=O)CN2CCN(C)CC2C)c1 (stereo not drawn) | 0.3417
O=C(NCc1cn2c(n1)CN(Cc1cccc(F)c1)CC2)C1CCC1.O=C(O)C(F)(F)F | -4.288
CN1CCN(C(=O)CC2CCN(CCc3ccccn3)CC2)CC1 | -2.122
CCN(CC)CCNCc1cc(O)c2cc(C)ccc2n1 | 11.73
COc1c(CNCc2nnc3n2CCCCC3)c(C(C)C)nn1C.Cl | 3.985
O=C(NCCc1ccc(F)cc1)NCC(O)c1cccc(F)c1 (stereo not drawn) | 98.05
Cc1cccc(Oc2nccnc2C2CCN(C(=O)C(C)(C)N)CC2)c1 | 110.7
O=C(NCC1CC1)[C@@H]1CCO[C@@H]2CCN(Cc3ccco3)C[C@H]21.O=C(O)C(F)(F)F | -5.269
CC(C)n1ncc2c1NC(=O)CSC2C(C)(C)C (stereo not drawn) | 1.885
CC(C)c1ncc2c(n1)CN(Cc1cccc3c1OCCO3)CC2 | 21.53
COc1cc(C2(C(=O)N3CCCC(n4cncn4)C3)CC2)ccc1C (stereo not drawn) | 127.9
CCN(CC)Cc1cc(=O)n2c(n1)CN(C(=O)c1ccc[nH]1)CCC2 | 89.92
